Here are results for five molecules from PubChem BioAssay AID905 (National Center for Advancing Translational Sciences (NCATS), 2007).

Molecules are shown by their SMILES. This is one part of the list. Inconclusive results are not listed. Active and inactive are the calls of the source. Calls follow the shape of the dose curve; as a rule, active = well fitted curve in the direction sought with a large enough effect; inconclusive = small, poorly fitted or top-dose-only effect, or another doubt; inactive = no such curve, though single readings can be large or run the other way.

This assay is described as follows: Cell Viability - CRE-beta lactamase CHO cell - 24 hr assay. To be noted: CRE-bla CHO viability, ATP luminescence; series mostly up to 46.1 µM. From the text: NIH Molecular Libraries Screening Centers Network [MLSCN] NIH Chemical Genomics Center [NCGC] National Institutes of Environmental Health Sciences [NIEHS] National Toxicology Program [NTP] MLSCN Grant: 1X01MH079867-01 Assay Provider: Marshall W. Nirenberg, U.S. National Heart, Lung and Blood Institute NCGC Assay Overview: We have developed a 1536-well cell-based assay for quantitative high throughput screening (qHTS) against a number of cell lines to determine in vitro cytotoxicity of small molecules. This particular assay uses CRE-bla CHO cell line from Invitrogen.
NCGC Assay Protocol Summary: The CellTiter-Glo luminescent cell viability assay (Promega) is a homogeneous method to measure the number of viable cells in culture. The end point readout of this assay is based on quantitation of intracellular ATP, an indicator of metabolic activity, using the luciferase reaction. Luciferase catalyzes the oxidation of beetle Luciferin to oxyluciferin and light in the presence of ATP. The luminescent signal is proportional to amount of ATP present. Using the CellTiter-Glo luminescent cell viability assay, the amount of cellular ATP was measured in the CRE-bla CHO cell line with complete culture medium following compound treatment for 24 hours. The assay was performed in opaque white Kalypsys 1536-well plates. In the screen, tamoxifen was used as positive control. The selected compounds were measured for their ability to cause acute toxicity in the cell line, as reflected by a decrease in intracellular ATP levels, in a concentration-dependent manner. Data were normalized to the controls for basal activity (DMSO only) and 100% inhibition (100 uM tamoxifen). AC50 values were determined from concentration-response data modeled with the standard Hill equation. NCGC Assay Protocol Summary 1. Reagent; 5 uL; 2000 CHO cells/well 2. Time; overnight; 37 C incubation 3. Compounds; 23 nL; 5.9 nM to 46 uM 4. Controls; 23 nL; Tamoxifen 4.5 nM to 92 uM 5. Time; 24 hr; 37 C incubation 6. Reagent; 5 uL; CellTiter Glo reagent 7. Time; 20 min; Room Temperature 8. Detection; Luminescence; Viewlux plate reader Keywords: cell viability, cytotoxicity, CHO cell line, luminescence, MLSMR, MLSCN, NIH Roadmap, qHTS, NCGC
On to `Cc1nn(-c2ccccc2)c2sc(C(=O)N(Cc3ccco3)C(C)C(=O)NC(C)(C)C)cc12` (stereo not given), for which the result was inactive.
Under `COc1ccc(CCNC(=O)CSc2nc(C)nc3c2oc2ccccc23)cc1OC` stands “inactive”; under `CCc1nc(Nc2ccc3nccnc3c2)c2oc3ccccc3c2n1`, “inactive”.
Consider `CC1CCc2sc3nc(N4CCN(CCO)CC4)n4ncnc4c3c2C1` (stereo not given), for which the molecule was classed as inactive.
On to `Cc1nc(SCC(=O)Nc2cc(C)on2)c2c3c(sc2n1)CCCC3`, for which the molecule was classed as inactive.
